# Experimental data published in PubChem BioAssay (NCATS).
# Active and inactive are the calls of the source. The call rests on the fitted dose curve; in most records, active means well fitted cell-killing curve with a large enough effect; inconclusive means small, poorly fitted or top-dose-only effect; inactive means flat fitted curve, though single readings scatter.
# Assay: Cell Viability - LYMP1-003 - Assay at 24 hr (AID 963)
# Conditions: LYMP1-003 lymphoblastoid cell viability; series mostly up to 92.2 µM; viability change, negative = cytotoxic: at the top concentration
# Text: NIH Chemical Genomics Center [NCGC]
# NIH Molecular Libraries Screening Centers Network [MLSCN]
# National Institutes of Environmental Health Sciences [NIEHS]
# National Toxicology Program [NTP]
# We have developed a 1536-well cell-based assay for quantitative high throughput screening (qHTS) against a number of cell lines to determine in vitro cytotoxicity of small molecules. This particular assay uses a human lymphoblastoid cell line (LYMP1-003) purchased from Coriell Institute for Medical Research.
# NCGC Assay Protocol Summary:
# The CellTiter-Glo luminescent cell viability assay (Promega) is a homogeneous method to measure the number of viable cells in culture. The end point readout of this assay is based on quantitation of intracellular ATP, an indicator of metabolic activity, using the luciferase reaction. Luciferase catalyzes the oxidation of beetle Luciferin to oxyluciferin and light in the presence of ATP. The luminescent signal is proportional to amount of ATP present.
# Using the CellTiter-Glo luminescent cell viability assay, the amount of cellular ATP was measured in the lymphoblastoid cell line with complete culture medium following compound treatment for 24 hours. The assay was performed in opaque white Kalypsys 1536-well plates. In the screen, tetraoctylammonium bromide was used as positive control. Library compounds were measured for their ability to cause acute toxicity in the cell line, as reflected by a decrease in intracellular ATP levels, in a concentration-dependent manner. […] AC50 values were determined from concentration-response data modeled with the standard Hill equation.
# qHTS protocol for CellTiter Glo lymphoblastoid cellular assay
# [Step] [Parameter] [Value] [Description]
# 1. Reagent; 5 uL; 2500 lymphoblastoid cells/well
# 2. Time; 5 hr; 37 C incubation
# 4. Controls; 23 nL; Tetraoctylammonium bromide 6.4pM to 92 uM
# 5. Time; 24 hr; 37 C incubation
# 6. Reagent; 5 uL; CellTiter Glo reagent
# 7. Time; 30 min; Room Temperature
# 8. Detection; Luminescence; Viewlux plate reader
# Keywords: cell viability, cytotoxicity, lymphoblastoid cell line, luminescence, NTPHTS, NTPHTS_NCGC, NIEHS, DSSTox, MLSMR, MLSCN, NIH Roadmap, qHTS, NCGC
row,Structure (SMILES),"viability change, negative = cytotoxic"
1,CCCCCCCCCCCCOCC1CO1 (stereo not given),-2.91% (inactive)
2,Clc1ccccn1,-2.22% (inactive)
3,O=Cc1ccc(C(=O)O)cc1,1.91% (inactive)
4,Clc1ccc(Cl)c(Cl)c1Cl,-1.25% (inactive)
5,NC(=O)c1cccc([N+](=O)[O-])c1,-0.247% (inactive)
6,Cc1cc(C)cc(N)c1,-2.61% (inactive)
7,CC(=O)OC(C)C,-3.12% (inactive)
8,CCC(=O)/C=C/C1C(C)=CCCC1(C)C (stereo not given),3.35% (inactive)
9,CC(=O)CCc1ccccc1,-3.31% (inactive)
10,CCC=O,-0.459% (inactive)
11,CCCC(Cl)CCCC(Cl)CCC(Cl)CCC(Cl)CCC(Cl)CCCC(Cl)CCC (stereo not given),1.25% (inactive)
12,Nc1cc([N+](=O)[O-])ccc1C(=O)O,0.118% (inactive)
13,C=CC(=O)OCCCC,-2.52% (inactive)
14,ON=C1CCCCC1,-3.18% (inactive)
15,CCCCOCCOCCOCCCC,-0.11% (inactive)
16,C=CCCCCCC,1.96% (inactive)
17,COc1cccc2sc(N)nc12,0.577% (inactive)
18,CCC(C)(C)C(=O)O,-5.53% (inactive)
19,FB(F)F,-1.68% (inactive)
20,C/C(C=O)=C/c1ccccc1,-1.51% (inactive)

row,Structure (SMILES),"viability change, negative = cytotoxic"
1,Cc1ccc(C)cc1,-3.37% (inactive)
2,CCCCC/C=C/C=C/C=O,1.83% (inactive)
3,O=Cc1ccc(Cl)cc1,-2.96% (inactive)
4,Oc1cccc(Nc2ccccc2)c1,-8.58% (inactive)
5,CCCCC(CC)COC(=O)CCCCC(=O)OCC(CC)CCCC (stereo not given),-1.12% (inactive)
6,CCCCCNCCCCC,-0.107% (inactive)
7,C=CCOC(=O)CCCCCCCC,-0.39% (inactive)
8,C[C@@H]1CC2(OC3C[C@@]4(C)C5=CC[C@H]6C(C)(C)C(O[C@@H]7OC[C@@H](O)[C@H](O)[C@H]7O)CC[C@@]67C[C@@]57CC[C@]4(C)C31)OC(O)C1(C)OC21 (stereo not given in full),-5.98% (inactive)
9,CC(C)(c1cc(Br)c(OCC(Br)CBr)c(Br)c1)c1cc(Br)c(OCC(Br)CBr)c(Br)c1 (stereo not given),-0.711% (inactive)
10,ICCc1ccccc1,-8.35% (inactive)
11,Cc1ccc2oc(=O)ccc2c1,0.527% (inactive)
12,CC(=O)OC(C)=O,3.13% (inactive)
13,CCOc1cccc(N)c1,-4.46% (inactive)
14,Cc1cccc(C(=O)O)c1[N+](=O)[O-],-1.68% (inactive)
15,O=[N+]([O-])c1cccc(Cl)c1,6.41% (inactive)
16,C=CC(=O)NC(C)C,1.17% (inactive)
17,CNc1ccc([N+](=O)[O-])cc1,-2.63% (inactive)
18,CC(=O)OCc1ccco1,2.32% (inactive)
19,C=CCn1c(=O)n(CC=C)c(=O)n(CC=C)c1=O,-0.434% (inactive)
20,Cc1cccc(C)c1,-7.27% (inactive)
